According to paper PMC4336329 (PLoS ONE, 2015):
Hit rate of the full screen: of about 310,000 compounds, about 14,000 (4.5%) showed an effect of 50% or more. The effect is printed as a negative number. Many of the other results were omitted from the sample, so strong results are more common in it than they were.

Target: human ether-à-go-go-related gene (hERG) potassium channel (human, UniProt Q12809)
Assay: primary screen, population patch clamp on CHO cells stably expressing hERG; higher = less effect of the substance
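Note: peak tail current of the secondary pulse compared with the same well before compound.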

Chain of human ether-à-go-go-related gene (hERG) potassium channel (Q12809 whole entry, looked up): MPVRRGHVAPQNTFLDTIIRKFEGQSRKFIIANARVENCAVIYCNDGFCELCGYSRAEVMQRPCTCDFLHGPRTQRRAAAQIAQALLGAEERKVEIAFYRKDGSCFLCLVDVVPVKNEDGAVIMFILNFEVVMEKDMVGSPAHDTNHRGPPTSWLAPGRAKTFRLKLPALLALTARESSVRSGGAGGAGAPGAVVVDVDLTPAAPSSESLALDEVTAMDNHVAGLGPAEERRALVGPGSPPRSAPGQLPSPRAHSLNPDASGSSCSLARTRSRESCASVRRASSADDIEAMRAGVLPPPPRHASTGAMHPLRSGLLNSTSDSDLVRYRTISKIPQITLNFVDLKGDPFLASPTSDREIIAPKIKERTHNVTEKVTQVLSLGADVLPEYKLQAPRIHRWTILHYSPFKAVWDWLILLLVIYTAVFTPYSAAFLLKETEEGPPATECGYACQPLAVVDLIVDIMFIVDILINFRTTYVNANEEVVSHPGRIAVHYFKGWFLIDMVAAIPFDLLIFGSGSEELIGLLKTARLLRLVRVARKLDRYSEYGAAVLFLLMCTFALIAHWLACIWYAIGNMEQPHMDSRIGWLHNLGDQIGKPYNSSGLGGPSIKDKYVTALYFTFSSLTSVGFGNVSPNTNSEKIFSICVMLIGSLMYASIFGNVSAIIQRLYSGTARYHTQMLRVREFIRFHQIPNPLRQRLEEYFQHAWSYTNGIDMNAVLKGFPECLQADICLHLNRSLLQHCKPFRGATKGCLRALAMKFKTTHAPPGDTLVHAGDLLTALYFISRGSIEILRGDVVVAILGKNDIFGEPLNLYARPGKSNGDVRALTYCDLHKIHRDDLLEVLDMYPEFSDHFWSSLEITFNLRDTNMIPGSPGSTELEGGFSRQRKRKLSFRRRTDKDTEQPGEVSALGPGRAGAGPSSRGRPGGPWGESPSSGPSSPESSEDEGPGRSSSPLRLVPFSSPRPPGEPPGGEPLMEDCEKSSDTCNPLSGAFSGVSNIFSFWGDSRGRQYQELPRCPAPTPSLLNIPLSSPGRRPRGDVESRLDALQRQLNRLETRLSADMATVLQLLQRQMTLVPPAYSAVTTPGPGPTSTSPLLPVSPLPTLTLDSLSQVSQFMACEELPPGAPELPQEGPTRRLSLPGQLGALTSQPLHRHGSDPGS

| SMILES | hERG current change (%, negative = inhibition) at 10uM |
| --- | --- |
| Nc1ccccc1C(=O)N/N=C1/C2CN3CCN(C2)CC1(Cc1ccccc1)C3 | -37.8% |
| C=CCNc1nc(C(=O)OCC)nc2ccccc12 | 11.1% |
| COc1ccc(N2CCN(Cc3nc(N)nc(Nc4ccc(C)c(Cl)c4)n3)CC2)cc1 | -63.1% |
| COc1cc2c(c(OC)c1OC)-c1c(cc3c(c1OC)OCO3)[C@@H](OC(C)=O)[C@H](C)[C@H](C)C2 | -66.8% |
| O=C(COc1ccccc1Cl)NCCCNC(=O)c1cnccn1 | 5.28% |
| COc1nc(OC)nc(N2CCC(C(=O)NCc3ccco3)CC2)n1 | -18.3% |
| CCCn1c(=O)c2c(nc3n2CCCN3Cc2ccccc2)n(C)c1=O | -34.3% |
| Cc1cc(-c2nnc(SCC(=O)Nc3cccc(Cl)c3)n2N)n[nH]1 | -71.9% |
| CC(C)CCNC(=O)C1CCN(C(=O)N(C)C)CC1 | 14.5% |
| COc1ccc(C2=NN(C(=O)c3ccco3)C(c3cc4ccccc4nc3Cl)C2)cc1 (stereo not shown) | 8.45% |
| O=C(O)CNc1ncccc1[N+](=O)[O-] | -86.1% |
| COc1cc(-c2nnc(SCC3(c4ccc(Br)cc4)OCCO3)o2)cc(OC)c1OC | -9.92% |
| CCCNC(=O)CCc1c(C)nc2c(c(C)nn2-c2ccc(C)cc2)c1C | -0.266% |
| COc1cc(Cl)c(CN2CCCC(CO)(Cc3ccccc3)C2)cc1OC (stereo not shown) | -55.2% |
| COc1ccc(S(=O)(=O)Nc2cc3c4c(c2)CC(=O)N4CCC3)cc1C | -4.48% |
| NS(=O)(=O)c1ccc(CCNC(=O)c2ccc(-c3ccccc3)cc2)cc1 | 9.92% |
| COc1ccc(NC(=O)c2ccc(NC(=O)CSc3nccc(=O)[nH]3)cc2)cc1 | 15.4% |
| O=C(c1csc2c1CCCC2)N1CCN(c2ncccn2)CC1 | -25.1% |
| O=C1N/C(=N\N=C\c2cccs2)SC1Cc1ccc(Cl)cc1 (stereo not shown) | -8.96% |
| COc1ccc(OC)c(NC(=O)COc2ccc(S(=O)(=O)N3CCCC3)cc2)c1 | -23.4% |
| Cc1ccc(CNC(=O)c2cc3c(s2)CN(Cc2ccccc2)C3)cc1.Cl | 3.85% |
| O=C(NCC(O)COc1ccc([N+](=O)[O-])cc1)c1ccccc1 (stereo not shown) | -40.4% |

| SMILES | hERG current change (%, negative = inhibition) at 10uM |
| --- | --- |
| COc1cccc(-c2csc(NNC(=O)c3cccs3)n2)c1 | -2.17% |
| CCOC(=O)N1CCC(N2Cc3cccc(C(=O)Nc4ccc(OCC)cc4)c3C2=O)CC1 | 9.07% |
| Cc1nn(Cc2c(F)c(F)c(F)c(F)c2F)c(C)c1NC(=O)c1cccc(COc2ccc(Cl)cc2)c1 | 2.49% |
| Cc1cccc(Cn2c(CN3CCN(Cc4ccccc4)CC3)nc3c2c(=O)[nH]c(=O)n3C)c1 | -64.9% |
| COc1ccc(OC)c(/C=N\NC(=O)c2ccc(COc3ccc(C)cc3[N+](=O)[O-])o2)c1 | 16.2% |
| Cn1c(=O)c2c(nc(SCC(=O)Nc3ccccc3N3CCCCC3)n2C)n(C)c1=O | -54% |
| O=C(/C=C/c1ccc(Cl)cc1)N(Cc1cccs1)C1CCS(=O)(=O)C1 (stereo not shown) | -72.8% |
| O=C(NCCNCc1ccc(F)cc1)c1ccco1.O=C(O)C(=O)O | 9.99% |
| Cc1nn(C)c(C)c1CNC(=O)Nc1cccc(Cl)c1C | 1.35% |
| CC1Cc2nc(SCC(=O)N3CCN(c4ccccc4)CC3)n(CCc3ccccc3)c(=O)c2S1 (stereo not shown) | -47.1% |
| Cl.OC(CNCC1COc2ccccc2O1)COc1ccc(Cl)cc1 (stereo not shown) | -56.2% |
| Cn1c(CCNC(=O)c2ccco2)nc2cc([N+](=O)[O-])ccc21 | -26% |
| COc1ccc2c(C)c(CC(=O)N3CCN(C(=O)C4COc5ccccc5O4)CC3)c(=O)oc2c1C (stereo not shown) | -53.7% |
| COc1ccc(CCNS(=O)(=O)c2ccc(Cl)cc2)cc1OC | -6.54% |
| O=C(CCNC(=O)c1ccc(Cl)cc1)NCC(c1ccco1)N1CCCCC1 (stereo not shown) | -31% |
| CCOC(=O)N1CCC(N2C(=O)c3ccccc3C2Nc2cc(OC)c(OC)c(OC)c2)CC1 (stereo not shown) | -17.8% |
| CCOc1ccc(C(=O)N2CCN(c3ccccc3)CC2)cc1OCC | -32.4% |
| COc1ccc2cc(-c3cc(C(=O)OCC(=O)NC4CCS(=O)(=O)C4)c4ccccc4n3)ccc2c1 (stereo not shown) | 16.1% |
| COc1ccc(-c2[nH]ncc2CNC(C)CCn2cccn2)c(F)c1 (stereo not shown) | -15.4% |
| O=C(OCC#CCSc1nnc(-c2ccccc2)o1)c1cccs1 | -17.7% |
| CCCC1(C(=O)OC)NC(c2ccc(OC)c(OC)c2)C2C(=O)N(c3ccc4c(c3)OCO4)C(=O)C21 (stereo not shown) | 16.7% |
| Cc1ccc(C)c(Cn2cnc3c(nnn3-c3ccc(F)cc3)c2=O)c1 | -2.53% |

| SMILES | hERG current change (%, negative = inhibition) at 10uM |
| --- | --- |
| COc1ccc2c(c1OC)CN(C)CCc1cc3c(cc1C(O)C2)OCO3 (stereo not shown) | -27.1% |
| O=c1[nH]cc(S(=O)(=O)N2CCOCC2)c(=O)[nH]1 | -7.17% |
| C/C(=N\NC(=O)c1ccc(F)cc1)c1ccc(N2CCOCC2)cc1 | -16.7% |
| Cc1n[nH]c(C)c1S(=O)(=O)NCCc1ccc(Cl)cc1 | 5% |
| O=C(CN1CCN(c2ccccc2O)CC1)Nc1ccc([N+](=O)[O-])cc1Br | -6.3% |
| O=C(CNC(=O)c1sc2ccccc2c1Cl)OCc1ccccc1 | 3.28% |
| Cc1cccc(N2CCN(CCCNC(=O)C3CCCN(c4ncnc5c4nc4n5CCCCC4)C3)CC2C)c1 (stereo not shown) | -67.8% |
| COc1ccc(C)cc1S(=O)(=O)N1CCN(S(=O)(=O)c2cc(C(=O)O)ccc2C)CC1 | 3.86% |
| COc1ccc(C2N=C(Nc3ccc(C)cc3)Nc3nc(C)cc(=O)n32)cc1 (stereo not shown) | 1.81% |
| CC(=O)N1N=C(c2ccc(C)cc2)OC1c1ccc(Br)cc1 (stereo not shown) | 27.8% |
| CCN(CC)S(=O)(=O)c1cc(-c2nnc(-c3ccc(Br)cc3)o2)ccc1Br | 12.7% |
| Cc1ccccc1C(=O)NC(NC(=S)Nc1ccc(S(N)(=O)=O)cc1)C(Cl)(Cl)Cl (stereo not shown) | 19.3% |
| COc1ccc2c(=O)c3c(=O)n(-c4ccc(C)cc4)c(-c4ccccc4)nc3oc2c1 | 6.84% |
| Cc1ccccc1N1CC(C(=O)O)CC1=O (stereo not shown) | 14.1% |
| COC(=O)CCSc1cc(NCCOC(C)=O)c([N+](=O)[O-])c2nonc12 | -25.6% |
| Cc1nc(NCCc2ccc(S(N)(=O)=O)cc2)c2c(C)c(C)sc2n1 | 4.01% |
| Brc1ccc(-c2csc(Nc3nc(-c4ccc(Br)cc4)cs3)n2)cc1 | 15% |
| O=C(Nc1ccc(Cl)cc1)N1CCC(CO)(Cc2ccccc2)CC1 | -46.6% |
| CC1CC(C)CN(CCCNC(=O)Cn2cccc2C(=O)c2ccccc2)C1 (stereo not shown) | -63.1% |
| COc1cc(C2=NOC(C(=O)Nc3ccc4c(c3)OCO4)C2)cc(OC)c1OC (stereo not shown) | 16.6% |
| COc1ccc(NC(=S)NC23CC4CC(CC(C4)C2)C3)cc1OC | 3.45% |
| COc1ccccc1NC(=O)CSc1nc2sc(C)c(C)c2c(=O)n1C | 6.42% |

| SMILES | hERG current change (%, negative = inhibition) at 10uM |
| --- | --- |
| CCC1C(=O)NCCN1C(=O)c1ccc2nc(Cc3cccc(Cl)c3)oc2c1 (stereo not shown) | -18.6% |
| CSc1ccc(CN(C)C(=O)c2cccc(S(=O)(=O)N3CCN(Cc4ccccc4)CC3)c2)cc1 | -1.76% |
| CCc1nnc(NC(=O)CSc2nnc(-c3ccoc3C)n2-c2ccccc2)s1 | -3.54% |
| Cc1coc2c(C)c3oc(=O)c(CCC(=O)N4C[C@H]5C[C@@H](C4)c4cccc(=O)n4C5)c(C)c3cc12 | -50.6% |
| CN(C(=O)COC(=O)c1ccc(-c2ccc(O)cc2)cc1)C1CCS(=O)(=O)C1 (stereo not shown) | 10.8% |
| Cl.c1ccc(N2CCCCC2)c(NC2=NCCC2)c1 | -15.5% |
| COc1ccc2[nH]c(=O)c(CN(Cc3ccccc3)Cc3nnnn3CC3CCCO3)cc2c1 (stereo not shown) | -4.75% |
| COc1ccc(C(=O)N=c2sc3c(C)ccc(OC)c3n2C)cc1 | 6.32% |
| CC1CCCCN1CC(O)COc1ccc(OCC(O)CN2CCCCC2C)cc1 (stereo not shown) | 16.4% |
| Cc1cc(C)nc(NC(=O)CSc2nc3ccccc3s2)n1 | 2.88% |
| CCOC(=O)C1CCCN(C(=O)COc2ccc(N(C)S(=O)(=O)c3ccc(C)cc3)cc2)C1 (stereo not shown) | -56.8% |
| CCOC(=O)C(C)On1c(SC(C)C(=O)OCC)nc2ccccc2c1=O (stereo not shown) | -53.5% |
| CCc1ccc(C(=O)COC(=O)CNC(=O)Cc2ccccc2)cc1 | 0.382% |
| COc1ccc(-c2nnc(SCC(=O)c3cc(C)n(Cc4cccs4)c3C)o2)cc1 | 5.36% |
| COc1ccc(N2CCN(C(=O)CCSCc3ccccc3F)CC2)cc1 | -28.1% |
| Cc1ccc(NC(=O)COC(=O)CCc2c[nH]c3ccccc23)cc1[N+](=O)[O-] | 10.4% |
| CCN(Cc1ccccc1)CC(O)COc1ccccc1.Cl (stereo not shown) | -25.7% |
| Cc1ccc(NC(=O)c2nc(C)n(-c3ccc([N+](=O)[O-])cc3)n2)cc1 | -32.2% |
| CC(=O)N1CCN(c2ccc([N+](=O)[O-])cc2)CC1 | -55.9% |
| O=C(Nc1cccc(Cl)c1N1CCCC1)c1ccco1 | 6.11% |
| COCC(=O)Nc1nnc(SCC(=O)N2C(C)CCCC2C)s1 (stereo not shown) | 15.2% |
| O=C(C1CC1)N1CCN(c2ccc(O)cc2)CC1 | -17.3% |
